Reference: PubChem BioAssay (NCATS)
Results filed as inconclusive are left out. A number with no mark means an inactive call. Calls of active or inactive are those of the source. Calls follow the shape of the dose curve; as a rule, active = well fitted cell-killing curve with a large enough effect; inconclusive = small, poorly fitted or top-dose-only effect; inactive = flat fitted curve, though single readings scatter.

assay: qHTS of pediatric cancer cell lines to identify multiple opportunities for drug repurposing: Primary screen for control Hh wild type fibroblast cells (AID 1347106); settings: Hh wild-type fibroblast viability, CellTiter-Glo luminescence, 48 h; series mostly up to 46 µM; activity change, negative = cytotoxic: at the top concentration; also: nearly all actives have a fitted effect of over 55% in size;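 as to activity change, negative = cytotoxic: a drop in luminescence marks cytotoxicity and a rise apparent proliferation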
Method in brief: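 Cells (500-1,000/well) in growth media were settled 5 h at 37 degrees C, then given compounds for 48 h. Viability was read as CellTiter-Glo luminescence. Primary runs used MIPE at 11 points (0.78 nM-46 µM) and NPC at 8 points (0.59 nM-46 µM); follow-ups used 11 points.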
% is scaled to controls: 0 for no effect and ±100 for the full control effect; potency is read from the fitted curve at half-maximal effect.

SMILES | activity change, negative = cytotoxic [%] | Potency
Cc1cc(C(=O)NOCCO)c(Nc2ccc(I)cc2F)n(C)c1=O | -24.2 | –
O=C(Nc1nnc(-c2ccco2)o1)c1cc(-c2ccccc2)nc2ccccc12 | 7.55 | –
OCC(O)C(O)C(O)CO (stereo unspecified) | -4.59 | –
Nc1nc(=O)n([C@H]2C[C@H](O)[C@@H](CO)O2)cc1F | -7.49 | –
C[C@H]1[C@@H](OC(=O)CCC(=O)O)O[C@@H]2O[C@@]3(C)CC[C@@H]4[C@H](C)CC[C@@H]1[C@@]24OO3 | -14.4 | –
Cc1cnc(Nc2ccc(CN3CCOCC3)cc2)nc1Nc1cccc(S(=O)(=O)NC(C)(C)C)c1 | – | 11.8 µM (active)
OC[C@@H](O)[C@@H](O)[C@H](O)[C@@H](O)CO | 6.55 | –
CC(C)c1cc(C(C)C)c(CC(=O)NS(=O)(=O)Oc2c(C(C)C)cccc2C(C)C)c(C(C)C)c1 | 8.95 | –
C[C@H](NC(=O)C(C#N)=Cc1cccc(Br)n1)c1ccccc1 | -19.5 | –
COC(=O)[C@@H]1[C@H]2C[C@@H]3c4[nH]c5ccccc5c4CCN3C[C@@H]2CC[C@@H]1O | 0.772 | –
C=C(C)[C@@H]1CC[C@]2(C(=O)O)CC[C@]3(C)[C@H](CC[C@@H]4[C@@]5(C)CC[C@H](O)C(C)(C)[C@@H]5CC[C@]43C)[C@@H]12 | 18.9 | –
CC(C)C[C@H](NC(=O)[C@@H](NC(=O)c1cccc(-c2ccccc2)n1)[C@@H](C)O)B(O)O | – | 0.209 µM (active)
C[N+](C)([O-])CCNc1ccc(NCC[N+](C)(C)[O-])c2c1C(=O)c1c(O)ccc(O)c1C2=O | -20.7 | –
CCN(C(=O)c1c(O)c2c(Cl)cccc2n(C)c1=O)c1ccccc1 | 3.85 | –
CC(C)(O)CC[C@@H](O)[C@](C)(O)[C@H]1CC[C@@]2(O)C3=CC(=O)[C@@H]4C[C@@H](O)[C@@H](O)C[C@]4(C)[C@@H]3CC[C@]12C | 2.69 | –
CCS(=O)(=O)Nc1ccc2[nH]c(O)c(C(=Nc3ccc(CN4CCCCC4)cc3)c3ccccc3)c2c1 | 2.73 | –
c1coc(CNc2ncnc3nc[nH]c23)c1 | -4.19 | –
CCCCOc1ccc(C(=O)Nc2ccc(F)cc2F)cc1 | -6.2 | –

SMILES | activity change, negative = cytotoxic [%] | Potency
CCOc1cc2c(c(F)c1OCC)C(=N)N(CC(=O)c1cc(N3CCOCC3)c(OC)c(C(C)(C)C)c1)C2 | -11.3 | –
CC[C@H]1OC(=O)[C@H](C)[C@@H](O[C@H]2C[C@@](C)(OC)[C@@H](O)[C@H](C)O2)[C@H](C)[C@@H](O[C@@H]2O[C@@H](C)C[C@H](N(C)C)[C@@H]2O)[C@](C)(O)C[C@@H](C)C(=O)[C@H](C)[C@@H](O)[C@]1(C)O | 8.73 | –
CC(Cc1ccc(O)c(O)c1)(NN)C(=O)O (stereo unspecified) | 7.44 | –
CCNC(=O)c1cc2c(-c3cc(OCCN4CCCC4)c(Cl)cc3Cl)nc(N)nc2s1 | -9.29 | –
CC(=O)O[C@H]1C[C@@H]2CC[C@H]3[C@H]4C[C@H]([N+]5(C)CCCCC5)[C@@H](OC(C)=O)[C@@]4(C)CC[C@@H]3[C@@]2(C)C[C@H]1N1CCCCC1 | -10.5 | –
CC(C)(O)[C@H]1CC[C@@](C)([C@H]2[C@@H](O)C[C@@]3(C)[C@@H]4C[C@H](O[C@@H]5O[C@H](CO)[C@@H](O)[C@H](O)[C@@H]5O)[C@H]5C(C)(C)[C@@H](O[C@@H]6OC[C@@H](O)[C@H](O)[C@@H]6O)CC[C@@]56C[C@@]46CC[C@]23C)O1 | -0.88 | –
O=C(Nc1ccc(Oc2ccnc3[nH]ccc23)c(F)c1)c1cccn(-c2ccc(F)cc2)c1=O | 6.13 | –
CC(C(C)N1CC(=O)NC(=O)C1)N1CC(=O)NC(=O)C1 (stereo unspecified) | 6.48 | –
CC(=O)OC[C@@H]1O[C@@H](n2ccc(=O)[nH]c2=O)[C@H](OC(C)=O)[C@H]1OC(C)=O | 3.27 | –
Cc1cnc(NC(=O)Nc2cc(Br)c(C)cc2OC[C@@H]2CNCCO2)cn1 | 5.55 | –
Cn1cnc2c(F)c(Nc3ccc(Br)cc3F)c(C(=O)NOCCO)cc21 | -16.2 | –
C[C@H](NC(=O)[C@@H](O)c1cc(F)cc(F)c1)C(=O)N[C@@H]1C(=O)N(C)c2ccccc2-c2ccccc21 | 3.39 | –
O=S(=O)(O)CCSSCCS(=O)(=O)O | 17.1 | –
CON=C(C(=O)N[C@@H]1C(=O)N2C(C(=O)O)=C(CSC(=O)c3ccco3)CS[C@H]12)c1csc(N)n1 | 4.09 | –
C[C@@]12C[C@@]3(O)O[C@@H](O1)[C@]1(COC(=O)c4ccccc4)[C@@H]3C[C@@]12O[C@@H]1O[C@H](CO)[C@@H](O)[C@H](O)[C@@H]1O | 2.11 | –
CC(=O)C1=C(O)C=C2Oc3c(C(C)=O)c(O)c(C)c(O)c3C2(C)C1=O (stereo unspecified) | 8.48 | –
C[C@]12C=CC(=O)N[C@@H]1CC[C@H]1[C@H]3CC[C@@H](C(=O)Nc4cc(C(F)(F)F)ccc4C(F)(F)F)[C@@]3(C)CC[C@@H]12 | -4.12 | –
CC(=O)O[C@@]12CO[C@H]1C[C@H](O)[C@@]1(C)C(=O)[C@H](O)C3=C(C)[C@@H](OC(=O)C(O)[C@@H](NC(=O)OC(C)(C)C)c4ccccc4)C[C@@](O)([C@@H](OC(=O)c4ccccc4)[C@@H]21)C3(C)C (stereo partly specified) | -12.7 | –
